Source: the OligoGym collection

Target: WDR38
Assay: pooled miR-30 sensor sort-seq; sequence = guide strand
Conditions: shRNA
Note: reference of the scale not given here.

Sequence | sensor-assay potency score (higher = more potent)
ATATTTGACGTCTAGTCTGATC | -0.981
TAGTCTGATCGGCAGCTCCAGA | -1.14
TTCAGTTGGATAAGCAGGCTGC | -0.0722
TTGGTGACCCTTCAGGACCCGC | -1.34
TTGACCATGCGGGAATAGCCGG | -1.06
TTGACGTCTAGTCTGATCGGCA | -0.321
TGAGCCTGTGAGCAGCATCTGG | -1.58
TGACCGTCTCCACACTCCGTTG | -1.74
TTCTGAGCCTGTGAGCAGCATC | -1.23
TTTGACGTCTAGTCTGATCGGC | 1.06
TTTCCTGTGTTGCAGTCCCAGA | -1.04
TTTCACTCTCCGCACGGCCAGC | -1.51

Target: WDR59
Assay: as above
Conditions: shRNA

Sequence | sensor-assay potency score (higher = more potent)
TTGCAGATGGCACACTGCGTGC | -1.5
TTCAGCTCGCTTCTCTCTCAGA | -0.891
TAGACAACACACAAAGCGCAGC | -0.806
TAAAGCTAGGATATCGACTATG | -0.97
TAACACTGTAACACTGGCCCTG | 0.0657
TTCACCAGCATCTTGACACGAT | 0.208
TTACTTTTCCATCGTCTTGATT | -0.978
TACTAGAATTTTATTAGCCAAG | -1.53
